# Screening data: PubChem, National Center for Advancing Translational Sciences (NCATS)
# An excerpt weighted towards active compounds, which were near 3.1% of everything screened.
# SKOV3 invasion: inhibitors of ovarian cancer cell adhesion and invasion in omental model. SKOV3ip1-GFP adhesion/invasion on 3D omental model, fluorescence. Potency, µM (doses to about 45.8 µM), without a hit: at the top dose activity change, negative = inhibition, most hits filed as inhibitors. actives 0.1% (n = 46,000). AID 1963576;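 further: plate controls were DMSO wells for no effect and tomatine positive control wells for full effect; nearly all actives have a fitted effect of over 65% in size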
#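 Primary human omental fibroblast/mesothelial 3D culture pre-formed 48 h. SKOV3ip1-GFP cells added with compounds (0.36-46 umol/L), incubated 2 h RT/16 h 37 C, fixed; GFP cells quantified at 488/509 nm.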
# p53null 32C tox: selectivity test: cytotoxicity in p53 null cells, permissive temperature; H1299-neo p53 null cells, ATP luminescence, 24 h, 32C; Potency, µM (highest dose often 46.1 µM), for inactives: top-dose activity change, negative = cytotoxicity, actives largely listed as cytotoxic; actives 0.62% (n = 55,000);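 further: 0% = DMSO only and -100% = full killing by 100 µM tamoxifen; nearly all actives have a fitted effect of over 55% in size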
#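 Cytotoxicity: H1299-neo (no p53), 32C, 24 h treatment. Concentrations up to 46 uM. Readout cellular ATP, luminescence. Normalization to DMSO basal and tamoxifen 100 uM maximal kill.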
# PMP22 txn: PMP22 gene transcription modulation | actives 2% (n = 43,000) | Potency, µM (series often up to 57.5 µM), without a hit: at the highest dose activity change, negative = inhibition, hits mostly inhibitors | S16 Pmp22-F2sN Schwann cells, FLuc/NLuc coincidence luminescence, 24 h; active means clear falling dose curves in both reporters; inconclusive means both reporters move, but less clearly or upward; inactive means either reporter flat; the % is the NLuc reporter signal
#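 S16(c9) Schwann cells with FLuc/NLuc coincidence reporter in the Pmp22 3' UTR; compounds pin-transferred, 24 h at 37C. Dual-luciferase read: FLuc first, then NLuc after Stop&Glo, each 10 min at room temperature.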
# S16 viability: cytotoxicity in S16 Pmp22-F2sN Schwann cells; actives 0.48% (n = 43,000); Potency, µM (series often up to 57.5 µM), without a hit: at the top dose activity change, negative = cytotoxicity, actives largely listed as cytotoxic; S16 Pmp22-F2sN Schwann cells (luciferase reporters placed in the Pmp22 gene) viability, CellTiter-Glo, 24 h; further: nearly all actives have a fitted effect of over 65% in size
#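 Rat S16 Schwann reporter line, 24 h treatment with library compounds delivered at 23 nL per well. Cell viability by CellTiter-Glo luminescence.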
# p53null 39C kill: p53 null cell cytotoxicity, nonpermissive temperature; H1299 p53-null (neo) cells, 39C, ATPlite viability, 24 h; Potency, µM (series often up to 46.1 µM), for inactives: at the top dose activity, negative = cell killing, most hits filed as cytotoxic; actives 0.97% (n = 55,000); AID 904;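 further: 0% = DMSO only and -100% = full killing by 100 µM tamoxifen; nearly all actives have a fitted effect of over 50% in size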
#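 ATP-luminescence viability readout (ATPlite, 20 min RT) after 24 hr compound treatment at 39C of H1299-neo or H1299-p53A138V cells; titration up to 46 uM; normalized to DMSO and 100 uM tamoxifen; Hill-fit AC50.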
# pS6 MEF inh: mTORC1 pathway inhibition measured by phospho-rpS6. Tsc2-/- p53-/- MEF, phospho-rpS6 immunofluorescence/PI, 24 h. Potency, µM (highest dose often 38.3 µM), without a hit: top-dose activity change, negative = inhibition, actives largely listed as inhibitors. actives 0.78% (n = 44,000);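 further: plate controls were DMSO for no effect and rapamycin for full effect; nearly all actives have a fitted effect of over 50% in size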
#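 Readout is phospho-S6 Alexa 488 signal normalized to PI per well, reported as % active cells with thresholds set from rapamycin (7.5 nM) and DMSO controls. Cells: Tsc2-/-, p53-/- MEFs, 24 hrs compound at 37 C; PI cell number serves as viability.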
# An asterisk follows results filed as active; i = inactive; ? = inconclusive; · = no result given. Unless noted, the call rests on the fitted dose curve; in most records, active means well fitted curve in the direction sought with a large enough effect; inconclusive means small, poorly fitted or top-dose-only effect, or another doubt; inactive means no such curve, though single readings can be large; an effect the other way counts as inactive or inconclusive. Unless noted, on the % scale 0 is the no-effect control and ±100 the full control effect; potency means the concentration at half of the fitted maximal effect.
SMILES,SKOV3 invasion,p53null 32C tox,PMP22 txn,S16 viability,p53null 39C kill,pS6 MEF inh
CCOC(=O)C1CCCN(C(=O)c2cccc(NC(=O)c3nsc4ccccc34)c2)C1 (stereo not given),-6%,?,-11%,-12%,?,-10%
Cc1ccccc1CN1C(=O)C(O)(CC(=O)c2ccccc2)c2cc(Cl)ccc21 (stereo not given),?,38%,?,?,17%,12µM*
CCOC(=O)c1ccc(NS(=O)(=O)c2cc(Br)cc3c2N(C(C)=O)C(C)C3)cc1 (stereo not given),i,9%,?,0%,22%,1%
CN1CCC(CNc2ccc3ncc(-c4cccc(OC(F)(F)F)c4)n3n2)CC1,-9%,·,·,·,·,·
CCOC(=O)c1ccc(NC(=O)c2nsc3ccccc23)cc1,-7%,7.9µM*,-16%,?,10µM*,-4%
COc1ccc(N2CCN(CCCNC(=O)Nc3ccccc3Cl)CC2)cc1,-16%,-11%,-21%,-7%,3%,-9%
O=C(CSc1nc2c([nH]c3ccccc32)c(=O)n1-c1cccc(C(F)(F)F)c1)N1CCCC1,6%,-4%,-3%,4%,-16%,1%
COc1ccc(S(=O)(=O)NCC(c2ccco2)S(=O)(=O)c2cccs2)cc1F (stereo not given),7%,3%,15µM*,13µM*,-27%,-5%
CCc1cnc2c(c1SCC(=O)NCc1ccc(F)cc1)c(=O)n(C)c(=O)n2C,4%,1%,-2%,-4%,15%,0%
CCCCN(C)CCCNC(=O)C1CCN(c2nc3ccc(CC)cc3s2)CC1,?,?,?,?,13µM*,18µM*
COCCCNC(=O)CSc1c2c(nc3ccc(Cl)cc13)CCCC2,i,24%,?,?,82%,?
COc1cc(-c2cc(OC)c3c(C)oc(C)c3c(=O)c2)ccc1OC(=O)c1ccccc1C,3%,26%,?,-23%,-9%,-9%
CN(C)c1ccc(Nc2nc3ccccc3n3nnnc23)cc1,4%,-20%,14µM*,?,?,-1%
COc1ccc(OC)c(C2CC(=O)c3c([nH]c(C(=O)OCC4CCCCC4)c3C)C2)c1 (stereo not given),-20%,14%,-14%,?,-5%,?
C=CCc1c(C)nc2nc(SCC(=O)Nc3ccc(C)c(C)c3)nn2c1C,-23%,-6%,?,?,-4%,10µM*
Cc1ccc(C(=O)COC(=O)CCC(=O)Nc2ccc(Oc3ccccc3)cc2)cc1C,1%,0%,0%,-6%,-20%,3%
Cc1ccc(OC(=O)c2cc(-c3ccc4c(c3)OCCO4)on2)c(C)c1,-11%,20µM*,11%,2%,32µM*,-1%
Cc1ccc(C(=O)CC2(O)C(=O)N(Cc3ccccc3)c3ccc(Br)cc32)cc1 (stereo not given),?,-25%,?,-26%,?,10µM*
Cc1cc(C(=O)N2CCN(c3cccc(Cl)c3)CC2)n(-c2ccccc2)n1,5%,·,·,·,·,·
COCCCNC(=O)c1ccc2c(c1)nc1n2CCCCC1,-8%,?,-10%,6%,13µM*,7%
C=C[C@@H]1CN2CCC1C[C@@H]2C(O)c1ccnc2ccc(OC)cc12 (stereo not given in full),-8%,·,·,·,·,·
COc1ccccc1Nc1nn2c(=O)c3ccc(C(=O)NCCc4ccccc4)cc3nc2s1,?,?,5.6µM*,8.9µM*,6.3µM*,?
CC(=O)Nc1ccc(NC(=O)CCc2c(C)nc3c(c(C)nn3-c3ccccc3)c2C)cc1,-7%,0%,-7%,-7%,?,-2%
CC(C)N(CCCNC(=O)Nc1ccc(C(C)(C)C)cc1)C[C@H]1O[C@@H](n2cc(Br)c3c(N)ncnc32)[C@H](O)[C@H]1O,-26%,·,·,·,·,·
CSc1cccc(NC(=O)c2ccc3c(c2)CCCN3S(C)(=O)=O)c1,-3%,13µM*,?,-25%,?,-3%
SMILES,SKOV3 invasion,p53null 32C tox,PMP22 txn,S16 viability,p53null 39C kill,pS6 MEF inh
COc1cc(NS(=O)(=O)c2ccc(-c3cc(C)no3)cc2)cc(OC)c1,-9%,2%,3.4µM*,?,11%,?
CCN(CC)CCCNC(=O)c1ccc(Cn2c(SCc3ccccc3)nc3cccnc32)cc1,-4%,?,-17%,?,?,-7%
O=C(Nc1ccc(F)cc1)c1csc2c1CCCCC2,16%,16µM*,-19%,-14%,?,?
COc1ccc(/C=C/C(=O)Nc2sc(C)c(C)c2C(=O)O)cc1,i,3.2µM*,-2%,-8%,0.79µM*,0%
Cc1cc(F)ccc1S(=O)(=O)NCC(c1ccco1)S(=O)(=O)c1cccs1 (stereo not given),?,6%,?,16µM*,16%,1%
NS(=O)(=O)c1ccc(Nc2nc(OCC3CCCCC3)c3[nH]cnc3n2)cc1,41%,·,·,·,·,·
COC(=O)c1c(NC(=O)CCCOc2ccc(C(C)(C)C)cc2)sc2c1C(C(=O)OC)CC2 (stereo not given),3%,14%,?,-2%,17%,-8%
CCCc1oc2ccc(NS(=O)(=O)c3ccc(OCC)cc3)cc2c1C(=O)OCC,-1%,39%,?,-27%,18µM*,15µM*
Fc1ccc(Nc2c(-c3c[nH]c4ccccc34)nc3ccccn23)cc1,9%,-5%,-1%,2%,1%,-5%
O=c1[nH]c(=O)n([C@H]2C[C@@H](O)[C@@H](CO)O2)cc1C(F)(F)F,-2%,·,·,·,·,·
CCC(=O)N1CCc2cc(Br)cc(S(=O)(=O)CCC(=O)N(C)c3cccc(C)c3)c21,-1%,5%,-10%,6%,-5%,4%
CCCCN(CC)CCCNC(=O)C1CCN(c2nc3ccc(CC)cc3s2)CC1,?,?,?,?,13µM*,7.4µM*
CC(=O)Nc1ccc(NC(=O)c2oc3ccc4c(c3c2C)C(=O)CC(C)(C)O4)cc1,i,4µM*,?,?,3.2µM*,-2%
